Compound activity: PubChem BioAssay, National Center for Advancing Translational Sciences (NCATS)
HP1b binding inh: HP1-beta chromodomain-methylated histone interaction inhibition; P83916; AlphaScreen HP1-beta / biotin-H3K9me3 peptide binding; Potency, µM (series often up to 114 µM), most hits filed as inhibitors; hit rate 0.56% among 390,000; further: nearly all actives have a fitted effect of over 70% in size
Target sequence (P83916 whole entry, looked up): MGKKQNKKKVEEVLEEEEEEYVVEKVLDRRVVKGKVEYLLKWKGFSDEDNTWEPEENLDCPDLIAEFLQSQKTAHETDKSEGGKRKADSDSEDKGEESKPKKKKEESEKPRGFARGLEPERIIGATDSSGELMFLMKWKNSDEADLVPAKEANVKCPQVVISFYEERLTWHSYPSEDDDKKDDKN
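Compound inhibition of the preformed complex between 50 nM HP1-beta and 50 nM biotinylated H3K9me3 peptide was read by AlphaScreen. Buffer was PBS pH 7.4 with 0.01% Tween-20. Incubations ran 30 min at room temperature, with 10 ug/mL donor/acceptor beads.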
JMJD2A Tudor: blocks the human JMJD2A Tudor domain | O75164 | AlphaScreen JMJD2A-Tudor / H3K4me3 peptide binding | Potency, µM (top dose mostly 114 µM), usual class: inhibitors | hit rate 4.4% among 390,000 | AID 504339; further: nearly all actives have a fitted effect of over 50% in size
Sfp PPTase inh: inhibitors of Bacillus subtilis Sfp phosphopantetheinyl transferase. Q9F4F7. Biochemical Sfp PPTase activity, qHTS. Potency, µM, hits mostly inhibitors. hit rate 3.5% among 310,000;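 further: the enzyme is Sfp with the accession as filed and its product quenches rhodamine fluorescence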
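With Hepes-Na pH 7.6 buffer containing 10 mM MgCl2, Sfp (15 nM) modified BHQ-2-YbbR (12.5 uM) using rhodamine-CoA (5 uM). Two reads 30 minutes apart at 525/598 nm yielded each well's rate.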
BAZ2B inh: blocks human BAZ2B; Q9UIF8; AlphaScreen BAZ2B-H3K14Ac peptide displacement; Potency, µM (series often up to 114 µM), most hits filed as inhibitors; hit rate 4.4% among 360,000; further: nearly all actives have a fitted effect of over 60% in size
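Compounds, titrated to a top concentration of 110 uM, were incubated 30 min at room temperature with preformed BAZ2B/acetyl-K14 H3 peptide complex (50 nM each). Proximity signal was measured by AlphaScreen after 20 min with beads.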
PLK1 PBD block: blocks phosphopeptide binding to human PLK1 polo-box domain; P53350; hit rate 2.8% among 360,000; Potency, µM, hits mostly inhibitors; Plk1 PBD binding of FITC phosphopeptide, fluorescence polarization; further: series mostly up to about 57 µM; nearly all actives have a fitted effect of over 65% in size
G9a inh: G9a (human) methyltransferase inhibition | hit rate 8.8% among 350,000 | Potency, µM (highest dose often 102 µM), most hits filed as inhibitors | AID 504332 | Q96KQ7 | G9a H3K9 monomethylation, AlphaScreen, 2 h; further: nearly all actives have a fitted effect of over 75% in size
Target sequence (Q96KQ7 913-1193 limits assumed): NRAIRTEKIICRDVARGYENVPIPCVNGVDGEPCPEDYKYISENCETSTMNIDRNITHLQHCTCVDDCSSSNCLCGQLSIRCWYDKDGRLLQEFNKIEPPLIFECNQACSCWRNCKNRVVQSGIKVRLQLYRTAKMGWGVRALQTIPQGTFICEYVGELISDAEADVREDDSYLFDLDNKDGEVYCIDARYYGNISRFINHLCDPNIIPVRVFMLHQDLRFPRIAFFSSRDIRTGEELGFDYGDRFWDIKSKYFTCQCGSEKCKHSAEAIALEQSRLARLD
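G9a (20 nM) was preincubated 15 min with compound, then reacted 2 h at room temperature with 500 nM biotin-H3K9 peptide and 20 µM SAM. Monomethyl-H3K9 detected by AlphaScreen using anti-H3K9me1 antibody.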
A number is an active result; ! = not active in a repeat; [ ] = remark or other dose. Only some compounds are listed: those with a hit (about 12% of all), similar ones and a draw of the others. The call rests on the fitted dose curve; in most records, active means well fitted curve in the direction sought with a large enough effect; inconclusive means small, poorly fitted or top-dose-only effect, or another doubt; inactive means no such curve, though single readings can be large; an effect the other way counts as inactive or inconclusive.

How did N=C1/C(=C\c2ccc(Br)o2)C(=O)N=C2SC(CC(=O)N3CCCCC3)=NN12 do in these assays?
HP1b binding inh: inactive; JMJD2A Tudor: inactive; Sfp PPTase inh: inactive; BAZ2B inh: inconclusive; PLK1 PBD block: inactive; G9a inh: 45µM

What do the screens show for `COc1ccc(C(NC(=O)c2cccnc2)c2cc(Cl)c3cccnc3c2O)cc1OC` (stereo not given)?
HP1b binding inh: inactive; JMJD2A Tudor: inactive; Sfp PPTase inh: inactive; BAZ2B inh: inconclusive; PLK1 PBD block: inactive; G9a inh: inactive[0.501 µM]

Results for Cc1ccc(/C=N/NC(=O)c2ccccc2OCc2cccc(Br)c2)o1 ?
HP1b binding inh: inconclusive; JMJD2A Tudor: inactive; Sfp PPTase inh: inactive; BAZ2B inh: inactive; PLK1 PBD block: inactive; G9a inh: 25µM

What do the screens show for `O=C1/C(=C/c2cccnc2)CC/C1=C\c1cccnc1`?
HP1b binding inh: inactive; JMJD2A Tudor: inactive; Sfp PPTase inh: inactive; PLK1 PBD block: inactive; G9a inh: inactive

What do the screens show for `CC1(C(=O)NCc2cccc(Cl)c2)Cc2c(-c3cccc(C(N)=O)c3)ccnc2O1` (stereo not given)?
PLK1 PBD block: inactive

How did O=C(ONC(=O)C1C2C=CC(C2)C1C(=O)NOC(=O)c1ccccc1)c1ccccc1 (stereo not given) do in these assays?
HP1b binding inh: inactive; JMJD2A Tudor: 0.794µM; PLK1 PBD block: inactive

Results for CC1(C)Oc2ccc3ccc(=O)oc3c2/C(=C/Nc2cccc(O)c2)C1=O ?
HP1b binding inh: inconclusive; JMJD2A Tudor: 39.8µM; Sfp PPTase inh: inactive; BAZ2B inh: inconclusive; PLK1 PBD block: inactive; G9a inh: 44.7µM

What do the screens show for `COc1cccc(N=Cc2c(O)c3ccccc3oc2=O)c1`?
HP1b binding inh: inactive; JMJD2A Tudor: inactive; Sfp PPTase inh: inactive; BAZ2B inh: inactive; PLK1 PBD block: inactive

How did Cc1ccc(-c2nc(NCc3ccco3)n(C(=O)c3ccco3)n2)cc1 do in these assays?
HP1b binding inh: inactive; JMJD2A Tudor: inactive; Sfp PPTase inh: inactive; BAZ2B inh: inactive; PLK1 PBD block: inactive; G9a inh: inactive

Results for O=C(Nc1cc2ccc(O)cc2oc1=O)c1ccccc1 ?
HP1b binding inh: inactive; JMJD2A Tudor: inactive; BAZ2B inh: inactive; G9a inh: inactive

How did Cc1ccc(N2CCN(C3=NC(=O)/C(=C\c4cn[nH]c4-c4ccccc4)S3)CC2)cc1 do in these assays?
HP1b binding inh: inactive; JMJD2A Tudor: 50µM; Sfp PPTase inh: inactive; BAZ2B inh: inactive; PLK1 PBD block: inactive; G9a inh: inactive

Results for CC(C)[C@H](NC(=O)c1ccc(F)cc1)C(=O)NC1=NCCS1 ?
HP1b binding inh: inactive; JMJD2A Tudor: 17.8µM; Sfp PPTase inh: inactive; BAZ2B inh: inactive; PLK1 PBD block: inactive; G9a inh: inactive

Results for COc1ncc2nc(-c3ccc(Cl)cc3)c(=O)n(Cc3cccs3)c2n1 ?
Sfp PPTase inh: inactive; G9a inh: inactive[0.501 µM]

Results for Cc1ccnc(NC(=S)NC(=O)c2cncc(Br)c2)c1 ?
HP1b binding inh: inactive; JMJD2A Tudor: inactive; Sfp PPTase inh: inactive; BAZ2B inh: inactive; PLK1 PBD block: inactive; G9a inh: 0.63µM

Results for CN(C)c1ccc(/C=C/C(=O)c2cc(Cl)ccc2O)cc1 ?
HP1b binding inh: inconclusive; JMJD2A Tudor: 12.6µM; Sfp PPTase inh: inactive; BAZ2B inh: 6.31µM; PLK1 PBD block: inactive; G9a inh: 3.98µM

Results for C=CCOc1ccc(C(=O)Nc2ccccc2C(=O)NCc2cccnc2)cc1 ?
HP1b binding inh: inactive; JMJD2A Tudor: inactive; Sfp PPTase inh: inactive; BAZ2B inh: inactive; PLK1 PBD block: inactive; G9a inh: 70.8µM

How did O=C(CCCN1C(=O)c2cccc3cccc(c23)C1=O)N1CCN(c2ccc(F)cc2)CC1 do in these assays?
HP1b binding inh: inactive; JMJD2A Tudor: inactive; Sfp PPTase inh: inactive; BAZ2B inh: inactive; PLK1 PBD block: inactive; G9a inh: inconclusive

What do the screens show for `COc1ccc(N2CCN(C(=O)c3ccccc3F)CC2)c([N+](=O)[O-])c1`?
HP1b binding inh: inconclusive; JMJD2A Tudor: inactive[11.4 µM]; Sfp PPTase inh: inactive; BAZ2B inh: inconclusive; PLK1 PBD block: 8.44µM; G9a inh: 50.1µM

What do the screens show for `CC(C)CNC(=S)NC(=O)c1ccc(Cl)cc1Cl`?
HP1b binding inh: inactive; JMJD2A Tudor: inactive; Sfp PPTase inh: inactive; BAZ2B inh: inactive; PLK1 PBD block: inconclusive; G9a inh: inactive

What do the screens show for `CC(C)Cc1nnc(NC(=O)CSc2ccccn2)s1`?
HP1b binding inh: inactive; JMJD2A Tudor: inactive; Sfp PPTase inh: 45µM; BAZ2B inh: inactive; PLK1 PBD block: inconclusive; G9a inh: 45µM

Results for CCN(CC)c1ccc(/C=N/NC(=S)NC)c(O)c1 ?
HP1b binding inh: inconclusive; JMJD2A Tudor: 44.7µM; Sfp PPTase inh: inactive; BAZ2B inh: 39.8µM; PLK1 PBD block: inactive; G9a inh: inconclusive

How did N#Cc1ccccc1NC(=O)C(=O)NCC(c1cccnc1)N1CCc2ccccc21 (stereo not given) do in these assays?
HP1b binding inh: inactive; JMJD2A Tudor: inactive; BAZ2B inh: inactive; G9a inh: inactive

How did Cc1cccc(C(CC(=O)NCCc2ccccc2)c2ccccc2)c1O (stereo not given) do in these assays?
HP1b binding inh: inactive; JMJD2A Tudor: inactive; Sfp PPTase inh: 79µM; BAZ2B inh: inactive; PLK1 PBD block: inactive; G9a inh: inactive

What do the screens show for `O=C(CN1C2=NCCN2c2ccccc21)c1ccc(Br)s1`?
HP1b binding inh: inactive; JMJD2A Tudor: inactive; Sfp PPTase inh: inactive; BAZ2B inh: inactive; PLK1 PBD block: inactive; G9a inh: inactive

Results for O=C(CSc1n[nH]c(=O)n1Cc1ccccc1)Nc1ccc(N2CCOCC2)cc1 ?
HP1b binding inh: inactive; JMJD2A Tudor: inactive; BAZ2B inh: inactive; PLK1 PBD block: inactive; G9a inh: 56µM

Results for COc1ccc(N(CC(=O)N2CCc3ccccc3C2)S(C)(=O)=O)cc1Cl ?
HP1b binding inh: inactive; JMJD2A Tudor: inactive; Sfp PPTase inh: inactive; BAZ2B inh: inactive; PLK1 PBD block: inactive; G9a inh: 50.1µM

What do the screens show for `CCN(CC)S(=O)(=O)c1ccc(NN=C2CCN(C)CC2)c([N+](=O)[O-])c1`?
HP1b binding inh: inconclusive; JMJD2A Tudor: inconclusive; Sfp PPTase inh: inactive; PLK1 PBD block: inactive; G9a inh: 35µM

Results for Cc1c(C(=O)O)sc2nc3n(c(=O)c12)CCC3 ?
HP1b binding inh: inactive; JMJD2A Tudor: 50.1µM; Sfp PPTase inh: inactive; BAZ2B inh: inconclusive; PLK1 PBD block: inactive; G9a inh: 39.8µM

How did Cc1cc2c(c(=O)n1Cc1ccccc1)C1O[C@](CCCCN3C(=O)c4ccccc4C3=O)(Cc3cc(C#N)ccc31)O2 do in these assays?
Sfp PPTase inh: inactive; BAZ2B inh: inconclusive; G9a inh: inactive[2.33 µM]

Results for Nc1ccccc1SCc1c(Cl)cccc1Cl ?
HP1b binding inh: inactive; JMJD2A Tudor: inactive; Sfp PPTase inh: inactive; BAZ2B inh: inactive; PLK1 PBD block: inactive; G9a inh: inactive

Results for CCc1ccc(Nc2nc3ccccc3c3nnc(C)n23)cc1 ?
HP1b binding inh: inactive; JMJD2A Tudor: inactive; BAZ2B inh: inactive; G9a inh: inactive
